The text below walks through data of PubChem BioAssay (NCI).

Some test systems named below: SK-MEL-2 melanoma; EKVX NSCLC; SN12C renal; UO-31 renal; TK-10 renal; ACHN renal; CAKI-1 renal; A498 renal; CCRF-CEM leukemia; MOLT-4 leukemia; SR leukemia; RPMI-8226 leukemia; OVCAR-8 ovarian; OVCAR-5 ovarian; OVCAR-4 ovarian; SK-OV-3 ovarian; IGROV1 ovarian; OVCAR-3 ovarian; HS 578T breast; NCI/ADR-RES ovarian.
Common to all, as to assay: NCI-60 one-dose screen, 48 h (100 = growth as untreated, 0 = no growth, -100 = all killed)
Common to all, as to conditions: 10 µM unless noted

The panel holds about 83,000 compounds, 20% with a hit somewhere; the sample as a whole holds those more often.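 Interpretation: 100, growth as untreated; towards 0, rising growth inhibition; 0, no net growth; 0 to -100, cell death. Compounds scoring below 10 were considered active.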 A number with no mark means an inactive call. The source made the active and inactive calls.

Take `CC/C(=C(/c1ccc(Cl)cc1)c1ccc(OCCN(C)C)cc1)c1ccc(Cl)cc1`: the growth in the assay with SK-MEL-2 melanoma is 80.9%; with EKVX NSCLC it was 73.7%; with SN12C renal, 81.3%; in the assay on UO-31 renal, 64.3%; in the assay with TK-10 renal it was 77.8%; in the assay on ACHN renal it was 83.9%. Further, the growth in the assay on CAKI-1 renal is 60.4%; in the assay with A498 renal it was 59%; in the assay on CCRF-CEM leukemia it was 62.5%; with MOLT-4 leukemia, 58.2%; in the assay with SR leukemia, -6.88% (active); with RPMI-8226 leukemia, 32.8%. The growth with OVCAR-8 ovarian was 75.1%; in the assay with OVCAR-5 ovarian, 83.9%; in the assay on OVCAR-4 ovarian, 78%; with SK-OV-3 ovarian, 90%; with IGROV1 ovarian it was 72.5%; in the assay with OVCAR-3 ovarian it was 65%. Besides, the results for the growth with HS 578T breast and with NCI/ADR-RES ovarian were 75.1% and 74.8%, respectively.

Regarding `Cn1cc(-c2csc(-c3c[nH]c4ccccc34)n2)c2cnccc21`, the growth was 96.2% with SK-MEL-2 melanoma; 7.91% (active) in the assay with EKVX NSCLC; 43.5% in the assay with SN12C renal; -64.4% (active) in the assay on UO-31 renal; 55.4% with TK-10 renal; -4.48% (active) in the assay on ACHN renal. For the same compound, the growth in the assay on CAKI-1 renal is -1.8% (active); in the assay with A498 renal, 77.1%; in the assay on CCRF-CEM leukemia it was -8.15% (active); in the assay with MOLT-4 leukemia it was -5.2% (active); in the assay with SR leukemia it was -7.21% (active); in the assay on RPMI-8226 leukemia it was -28% (active). The growth in the assay on OVCAR-8 ovarian was 18.2%; with OVCAR-5 ovarian, 75.4%; in the assay with OVCAR-4 ovarian, 14.3%; with SK-OV-3 ovarian, 85.3%; in the assay on IGROV1 ovarian, 47.3%; in the assay with OVCAR-3 ovarian it was -59.8% (active). Further, the growth with NCI/ADR-RES ovarian was 35.9%.

`COc1ccc(Nc2ncc(Br)c(NCCCNC(=O)C3CCCC3)n2)cc1`: the growth in the assay with SK-MEL-2 melanoma was 63.6%; with EKVX NSCLC, 47.3%; in the assay on SN12C renal it was 22%; in the assay with UO-31 renal, -30.8% (active); with TK-10 renal it was 23.3%; in the assay with ACHN renal, 19.8%. The growth with CAKI-1 renal is 9.48% (active); in the assay with A498 renal it was 54.6%; with CCRF-CEM leukemia, 27.1%; in the assay with MOLT-4 leukemia, 19.5%; in the assay with SR leukemia, 47%; in the assay with RPMI-8226 leukemia, 49.3%. The growth in the assay on OVCAR-8 ovarian is 36.7%; with OVCAR-5 ovarian it was 54.6%; with OVCAR-4 ovarian, 56.7%; with SK-OV-3 ovarian, 30.6%; with IGROV1 ovarian, 14.1%; in the assay with OVCAR-3 ovarian it was 46.6%. Also, the growth in the assay on NCI/ADR-RES ovarian was 51.5%.

As to `Nc1nc(-c2ccc(Cl)cc2)nc2c1sc(=S)n2-c1ccccc1`, the growth with SK-MEL-2 melanoma was 83.7%; with EKVX NSCLC, 40.7%; with SN12C renal, 53.2%; in the assay with UO-31 renal it was -38.4% (active); with TK-10 renal it was 14.1%; in the assay on ACHN renal it was -4.93% (active). The growth with CAKI-1 renal was 42.3%; with A498 renal, 26.3%; with CCRF-CEM leukemia it was 85.4%; in the assay on MOLT-4 leukemia it was 82.8%; in the assay with SR leukemia it was -17.8% (active); with RPMI-8226 leukemia it was 45.5%. The growth in the assay on OVCAR-8 ovarian was 32.4%; in the assay on OVCAR-5 ovarian it was 62.6%; with OVCAR-4 ovarian, -20.1% (active); in the assay on SK-OV-3 ovarian, 23.4%; in the assay on IGROV1 ovarian, 44.9%; in the assay on OVCAR-3 ovarian it was 40.2%. Also, in the assay with NCI/ADR-RES ovarian, the growth was 43.8%.

Take `CCOC(=O)c1cc(C)n(-c2ccc(C(=O)O)cc2)c1C`: the growth is 32% in the assay on SK-MEL-2 melanoma; 118% in the assay on EKVX NSCLC; 87.9% with SN12C renal; 86.7% with UO-31 renal; 93.5% in the assay on TK-10 renal; 2.34% (active) in the assay with ACHN renal. For the same compound, the growth in the assay with CAKI-1 renal was 79.7%; in the assay on A498 renal, 111%; with CCRF-CEM leukemia, 92.2%; in the assay on MOLT-4 leukemia it was 92.3%; with SR leukemia, 75.5%; in the assay on RPMI-8226 leukemia, 104%. For the same compound, the growth in the assay with OVCAR-8 ovarian is 87.6%; with OVCAR-4 ovarian it was 94.6%; with SK-OV-3 ovarian, 92.8%; with IGROV1 ovarian, 107%; with OVCAR-3 ovarian it was 115%; with HS 578T breast, 90.8%. In addition, the growth with NCI/ADR-RES ovarian was 89.6%.

For `CCCn1cc2c(=O)nc3sc(Cc4ccccc4)c(C)n3c2n1`, the growth with SK-MEL-2 melanoma is 93.7%; with EKVX NSCLC it was 104%; in the assay on SN12C renal, 104%; in the assay on UO-31 renal, 78.5%; with TK-10 renal, 92.9%; in the assay on ACHN renal, 109%. The growth with CAKI-1 renal was 87.7%; in the assay with A498 renal, 100%; with CCRF-CEM leukemia, 92.3%; in the assay on MOLT-4 leukemia, 78%; in the assay on SR leukemia, 73.8%; in the assay with RPMI-8226 leukemia it was 99.5%. For the same compound, the growth in the assay on OVCAR-8 ovarian was 91.8%; in the assay with OVCAR-5 ovarian, 111%; with OVCAR-4 ovarian, 99%; with SK-OV-3 ovarian, 104%; in the assay on IGROV1 ovarian, 105%; in the assay with OVCAR-3 ovarian, 99.3%. Moreover, the growth is 99.5% with HS 578T breast and 96.7% with NCI/ADR-RES ovarian.

With `CNC(=O)c1ccccc1Oc1nc(Nc2cc(OC)c(OC)c(OC)c2)ncc1Br`, the growth is 1.29% (active) in the assay on SK-MEL-2 melanoma; 55.3% in the assay on EKVX NSCLC; 75.8% in the assay on SN12C renal; 33% with UO-31 renal; 50.5% in the assay on TK-10 renal; 67.1% in the assay with ACHN renal. The growth with CAKI-1 renal is 37%; with A498 renal, -18.3% (active); in the assay on CCRF-CEM leukemia it was 59.5%; in the assay on MOLT-4 leukemia, 68.6%; with SR leukemia, 42.9%; with RPMI-8226 leukemia it was 73.1%. Also, the growth in the assay on OVCAR-8 ovarian was 72.2%; in the assay with OVCAR-4 ovarian, 49.5%; with SK-OV-3 ovarian, 70.1%; with IGROV1 ovarian, 46.8%; in the assay on OVCAR-3 ovarian it was 66%; in the assay on HS 578T breast, 69.2%. In addition, the growth with NCI/ADR-RES ovarian is 66.8%.

As for `CC(C)=CC(=O)OCC(=O)O[C@@H]1C[C@]2(C(C)C)O[C@@]1(C)[C@@H]1CC[C@@H](C)[C@H]1[C@@H]2OC(=O)/C=C/c1ccccc1`, the growth was 89% with SK-MEL-2 melanoma; 84.1% with EKVX NSCLC; 39.8% with SN12C renal; -64.7% (active) in the assay on UO-31 renal; 95.5% in the assay on TK-10 renal; 4.57% (active) in the assay with ACHN renal. Further, the growth is 12.8% in the assay with CAKI-1 renal; -79.2% (active) in the assay on A498 renal; 78.4% in the assay on CCRF-CEM leukemia; 79.1% with MOLT-4 leukemia; 69.2% with SR leukemia; 56% with RPMI-8226 leukemia. Besides, the growth in the assay with OVCAR-8 ovarian is 35.9%; in the assay on OVCAR-5 ovarian it was 103%; in the assay with OVCAR-4 ovarian it was 96.5%; in the assay with SK-OV-3 ovarian, 91.7%; in the assay on IGROV1 ovarian, 108%; in the assay with OVCAR-3 ovarian, 96.5%. Also, in the assay on NCI/ADR-RES ovarian, the growth is 30.6%.
